Data on 73 compounds can be found in the supplement of paper PMC11150407.

About 45 (2%) of roughly 3,000 compounds showed an effect of 50% or more. The sample as a whole holds a higher share of strong results than the screen did.

For this experiment, the system named is MOLM1 and UCSD/AML1 (averaged). As to the kind of experiment: cell viability relative to DMSO control (POC); higher = less growth inhibition. Conditions: 1 µM; 72 h. On the procedure: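 Primary viability screen in the 3q26 EVI1-high AML cell lines MOLM1 and UCSD/AML1, compounds at 1 uM for 72 h. ATP CellTiter-Glo read-out given as percent viable over DMSO control (POC), averaged over duplicates. This mapping covers the TimTec NDL-3000 natural derivative library, whose compounds are identified by TimTec catalogue codes (ST...).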
For orientation: cell viability means a read-out of living cells in per cent, often relative to untreated cells. Take `CCOC(=O)CCc1ccc2c(c1)NC(=O)CC2`: the cell viability amounted to 91.8%.
Under `O=C(/C=C/c1ccccc1)c1ccc(O)cc1O` stands 96.7%; under `CC(C)COc1ccc(C(=O)N/C(=C\c2ccccc2)C(=O)NCCNC(=O)/C(=C\c2ccccc2)NC(=O)c2ccc(OCC(C)C)cc2)cc1`, 103%.
On to `CCOc1cc(/C=C2\Oc3ccc(C(=O)OC)cc3C2=O)ccc1O`, for which the cell viability turned out to be 16.8%.
In the case of `CCCCCCOC(=O)c1ccccc1NC(=O)c1c(O)c2ccccc2[nH]c1=O`, the cell viability came out at 97.5%.
With `COc1ccc(/C=C/C(=O)c2ccccc2)cc1COc1ccc(Cl)cc1` the figure was 106%.
Under `O=C(OCC1CCCN2CCCCC12)c1ccccc1O` (stereo not drawn) stands 96.9%; under `O=c1cc(O)c2cc(Cl)ccc2o1`, 101%; under `COC(=O)C1=C(C)NC2=C(C(=O)CC(c3ccc(OC)c(OC)c3)C2)C1c1cc(OC)c(OC)c(OC)c1` (stereo not drawn), 101%.
Under `CCOC(=O)CSc1nc2c(c(=O)[nH]c(=O)n2C)n1Cc1cccc(C)c1` stands 100%; under `COc1cc(C(=O)Nc2ccc(C(=O)NCc3ccccc3)cc2)cc(OC)c1OC`, 87%; under `CC(=O)OC1CC(n2cc(C)c(=O)[nH]c2=O)OC1CO` (stereo not drawn), 98.2%.
On to `CCOc1cc2c(cc1OCC)C(c1cccc(F)c1F)NCC2` (stereo not drawn), for which the cell viability was found to be 86.1%.
Regarding `COc1ccccc1NC(=O)c1ccc2c(c1)OCO2`, the cell viability was found to be 94.7%.
Turning to `COc1ccc2c(c1)c(CC(=O)NCc1ccccn1)c(C)n2C(=O)c1ccc(Cl)cc1`, the cell viability was found to be 84.5%.
Consider `COc1ccc(/C=C2\CCc3ccccc3C2=O)cc1`, for which the cell viability was found to be 94%.
Under `O=C1CC(n2nnnc2-c2ccccc2Cl)C2COC1O2` (stereo not drawn) stands 64.4%; under `O=C(/C=C/c1ccccc1)c1cc(O)ccc1O`, 93.7%.
Under `COc1ccc(-c2cc(C(F)(F)F)nc(SC3CC(O)C4OCC3O4)n2)cc1OC` (stereo not drawn) stands 98.4%; under `COCCN1C(=O)/C(=C\c2cc(OC)c(OC)c(OC)c2)C(C(=O)OC)=C1C`, 101%.
With `CCOC(=O)c1sc(NC(=O)/C=C/c2ccccc2)c(C(=O)OCC)c1C` the figure was 96%; with `CCCCCOc1ccc(C2=NOC(=O)/C2=C\c2cc(Cl)ccc2O)cc1`, 92.3%.
Turning to `Cc1cc(C)c(NC(=O)Cn2c(=O)cc(C(=O)N3CCCCC3)c3ccccc32)c(C)c1`, the cell viability was 99.4%.
Consider `CCOC(=O)/C=C1\NC(C)(C)Cc2cc3c(cc21)OCCO3`, for which the cell viability is 89.5%.
Under `CC(NC(=O)c1ccccc1)C(=O)O` (stereo not drawn) stands 99.5%; under `Cc1ccc2c(CN3CCN(C(=O)OC(C)(C)C)CC3)cc(=O)oc2c1`, 14.9%.
With `CCc1ccc2oc(=O)cc(CN3CCN(Cc4nc(-c5ccc(C)cc5)oc4C)CC3)c2c1` the figure was 96.3%; with `O=C(/C=C/c1ccc(NC(=O)c2cc(NC(=O)C(c3ccccc3)c3ccccc3)cc(NC(=O)C(c3ccccc3)c3ccccc3)c2)cc1)c1ccccc1`, 94.6%; with `COc1cc(C(=O)NCC(C)NC(=O)c2cc(OC)c(OC)c(OC)c2)cc(OC)c1OC` (stereo not drawn), 99.3%.
In the case of `COc1ccc(/C=C/C(=O)c2ccccc2)cc1COc1ccc(NC(C)=O)cc1`, the cell viability amounted to 40%.
With `COc1cc(C(=O)NC2Cc3ccccc3NC2=O)cc(OC)c1OC` (stereo not drawn) the figure was 109%.
Under `COc1ccc2oc(C(Cl)(Cl)Cl)cc(=O)c2c1` stands 3.78%; under `COc1cccc(NC(=O)Cn2c(=O)cc(C(=O)N3CCCC3)c3ccccc32)c1`, 102%.
Under `O=C(/C=C/c1ccc(Cl)cc1Cl)c1cccc2ccccc12` stands 95.1%.
Take `COc1ccc(C(=O)c2sc(Nc3cccc(F)c3)nc2N)cc1OC`: the cell viability stood at 96.9%.
Under `COc1cc(C(=O)Nc2ccc(CN3CCCC3)cc2)cc(OC)c1OC` stands 87.4%.
Regarding `Cc1ccc2c(C)cc(=O)[nH]c2c1C`, the cell viability worked out at 109%.
With `COc1cc(OC)cc(C(=O)Nc2ccccc2C(=O)Nc2ccccc2Cl)c1` the figure was 95.1%.
Under `O=C1CC(n2c(=O)oc3ccccc32)C2COC1O2` (stereo not drawn) stands 14.7%; under `Cc1cc2c(C(C)C)c(O)c(O)c(C=NCCN3CCN(C)CC3)c2c(O)c1-c1c(C)cc2c(C(C)C)c(O)c(O)c(C=NCCN3CCN(C)CC3)c2c1O`, 98.8%.
Under `O=c1cc(C(Cl)(Cl)Cl)oc2ccccc12` stands 4.98%; under `COc1ccc(-c2nnc(SCc3nc4ccccc4[nH]3)o2)cc1OC`, 95.3%; under `Cc1[nH]c2ccc(Br)cc2c1CCNC(=O)c1cccs1`, 100%.
`CCc1ccc(C2C(C#N)=C(N)Oc3cc(O)ccc32)cc1` (stereo not drawn): the cell viability was determined as 110%.
Under `CN(C)S(=O)(=O)Nc1ccc(S(=O)(=O)N2CCc3ccccc3C2)cc1` stands 98.2%; under `CCC1C/C(=C\c2ccc(OC)cc2)C(=O)/C(=C/c2ccc(OC)cc2)C1` (stereo not drawn), 12.8%.
Under `COc1cc(C(=O)Nc2ccc(C(=O)c3cccs3)cc2)cc(OC)c1OC` stands 99.7%; under `Cc1ccc2oc(-c3ccc(Cl)cc3)cc(=O)c2c1`, 85.9%; under `Cc1ccc(C(=O)N2N=C(c3c(-c4ccccc4)c4cc(Br)ccc4[nH]c3=O)CC2c2ccccc2)cc1` (stereo not drawn), 100%.
Take `COc1cc(C2C(C#N)=C(N)Oc3n[nH]c(-c4ccccc4)c32)cc(OC)c1OC` (stereo not drawn): the cell viability worked out at 100%.
For `CCc1cccc(C)c1NC(=O)CN1CCN(Cc2cc(=O)oc3cc(C)ccc23)CC1`, the cell viability is 95.4%.
With `O=C(c1ccccc1)N1CCN(CC(O)Cn2c3ccccc3c3ccccc32)CC1` (stereo not drawn) the figure was 99.4%; with `COc1cc(/C=N/NC(=O)CCC(=O)Nc2ccccc2C)cc(OC)c1OC`, 91.6%; with `Cc1ccc(/C=C2\Oc3cc(O)ccc3C2=O)cc1`, 98.7%.
`COc1ccc(OCc2cc(C=O)ccc2OC)cc1`: the cell viability was determined as 107%.
With `CCOc1ccccc1C(=O)NCCc1c(C)[nH]c2ccccc12`, the cell viability worked out at 105%.
With `Cc1ccc2occc(=O)c2c1` the figure was 100%; with `CCOC(=O)c1c(CC(C#N)(c2ccccc2)c2ccccc2)n(C)c2cc(Br)c(OC)cc12`, 17.7%; with `CCOC(=O)CC[C@@H](C)[C@H]1CC[C@H]2[C@@H]3CC[C@@H]4C[C@H](O)CC[C@]4(C)[C@H]3C[C@H](O)[C@]12C`, 86%.
Under `Cn1c(=O)c2ccccc2n(CC(=O)N2CCc3ccccc3C2)c1=O` stands 107%.
Under `O=C(/C=C/c1ccc([N+](=O)[O-])cc1)c1cccc2ccccc12` stands 32.8%; under `O=C(/C=C/c1ccc(Cl)cc1Cl)c1ccc(Br)cc1`, 108%; under `COc1ncnc2nc[nH]c12`, 100%.
`O=c1cc(C(Cl)(Cl)Cl)oc2ccc(Cl)cc12`: the cell viability stood at 7.16%.
For the compound `O=C(O)CNC(=O)c1ccc(Cl)cc1`, the cell viability came out at 108%.
With `O=C(O)/C=C/c1ccc(Cl)c(Cl)c1` the figure was 97.8%; with `COc1ccc2c(=O)cc(C(Cl)(Cl)Cl)oc2c1`, 5.13%.
With `COc1ccc2c(c1)c(CC(=O)NCCSc1ccccc1)c(C)n2C(=O)c1ccc(Cl)cc1` the figure was 98.5%; with `N#CC1=C(N)Oc2cc(O)ccc2C1c1ccccc1F` (stereo not drawn), 13.8%.
As to `Cc1cc2c(C(C)C)c(O)c(O)c(/C=N/N3CCN(C)CC3)c2c(O)c1-c1c(C)cc2c(C(C)C)c(O)c(O)c(/C=N/N3CCN(C)CC3)c2c1O`, the cell viability came out at 4.5%.
Under `O=C(Nc1c(C(=O)Nc2ccccc2)c2ccccc2n(Cc2ccc(F)cc2)c1=O)c1ccccc1` stands 94.1%; under `O=C(/C=C/c1cccc([N+](=O)[O-])c1)c1ccc2c(c1)OCO2`, 98.1%; under `CCCCCC1CCC(=O)N1CCN=Cc1c(O)c(O)c(C(C)C)c2cc(C)c(-c3c(C)cc4c(C(C)C)c(O)c(O)c(C=NCCN5C(=O)CCC5CCCCC)c4c3O)c(O)c12` (stereo not drawn), 86.9%.
